Data: PubChem BioAssay AID430 (Sanford-Burnham Center for Chemical Genomics, 2006)
Among all 63,000 compounds or so, about 1,100 (1.7%) were called active. The list comes from a sample in which actives are over-represented; it also holds similar structures and randomly drawn compounds. Measured potencies and affinities stand elsewhere. Values without a mark were called inactive. No stated cut-off is given here; in the data, active means cytotoxicity above about 50%; inactive means the rest.

Assay: cytotoxicity in HPDE-C7 cells, cell-based, fluorescence, HTS (AID 430);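 further: cells exposed to compound for 48 hours before viability readout; 0% = vehicle and 100% = reference cytotoxic drug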
Conditions: HPDE-C7 pancreatic duct cells viability, at 10 µM, hits give high values

Structure (SMILES)	cytotoxicity
O=C(CC(SCc1ccco1)c1ccc(O)cc1)c1cccs1 (stereo unspecified)	54.4% (active)
Cc1ccccc1Cn1c(=O)n(CCCC(=O)NCc2ccco2)c(=O)c2ccccc21	-24.1%
COc1cc(NC(=O)c2ccco2)ccc1NC(=O)c1ccccc1Cl	2.8%
COc1cc([C@@H]2c3cc4c(cc3[C@H](O)[C@H]3COC(=O)[C@H]23)OCO4)cc(OC)c1OC	67.2% (active)
COc1cc2c(cc1OC)C1Cc3ccc(OC)c(OC)c3CN1CC2 (stereo unspecified)	-10.2%
COc1ccc(N2CC(C(=O)NCCCN3CCOCC3)CC2=O)cc1 (stereo unspecified)	3.4%
Cc1ccccc1-n1c(C)nnc1SCC(=O)N1CC(=O)Nc2ccccc21	4.2%
CCSc1nnc(NC(=O)c2cnccn2)s1	-7%
CCCc1nnc(NC(=O)c2cccc(OC)c2)s1	-16.1%
COc1ccc(-c2nnc(SCC(=O)NC(C)c3ccccc3)o2)cc1OC (stereo unspecified)	-26.2%
O=C(Oc1ccc2c(c1)OCO2)c1ccncc1	10.6%
O=C(CSc1nc2ccccc2c(=O)n1Cc1ccco1)NCc1ccco1	-1.8%
O=C(O)C1C2CCC(O2)C1C(=O)NCCC1=CCCCC1 (stereo unspecified)	21.4%
O=C(CSCc1nc2ccccc2[nH]1)N1CCN(c2cccc(Cl)c2)CC1	7.4%
O=S(=O)(Nc1ccc2c(c1)nc1n2CCN(Cc2ccccc2)C1)c1ccc(Cl)cc1	68.2% (active)
O=C(CC(SCCO)c1ccc(F)cc1)c1ccco1 (stereo unspecified)	3.7%
COc1ccc(Cl)cc1C(=O)N1CCN=C1SC	-11.2%
CN1CCN(CC(=O)N(Cc2c(C#N)c3ccccc3n2C)c2ccccc2)CC1	2.3%
Cc1ccc(SC(C)C(=O)N2CCCC2)cc1 (stereo unspecified)	5.9%
CC1(C)Cc2c(sc3nc(SCC(=O)NCc4ccco4)n(-c4ccccc4)c(=O)c23)CS1	3.1%
CCOC(=O)c1ccccc1NC(=O)c1cccs1	-6%
COc1ccccc1C(=O)NCCn1cc(SCC(=O)Nc2nnc(C)s2)c2ccccc21	-8%
FC(F)(F)c1cc(-c2ccco2)nc(-n2nnc3ccccc32)n1	5.9%
Cc1cc(=O)c2ccccc2[nH]1	-8.3%

Structure (SMILES)	cytotoxicity
CN1Cc2cc(C(=O)c3cc(Cl)cc(CSc4ncccn4)c3O)cnc2NC1=O	68.2% (active)
CCCC(=O)Nc1nc2ccc3nc(C)sc3c2s1	9.8%
CNC(=O)C1CC(=O)N(Cc2ccc3c(c2)OCO3)C(=Nc2ccc(F)cc2)S1 (stereo unspecified)	3.4%
CCOC(=O)CS(=O)(=O)c1nc(-c2ccccc2)cc(C(F)(F)F)n1	27.1%
COc1ccc(C2=NOC(C(=O)NCc3ccco3)C2)cc1OC (stereo unspecified)	38.7%
FC(F)C(F)(F)C(F)(F)C(F)(F)c1cc(-c2ccccc2)n[nH]1	83.3% (active)
C=CCNc1nc(NCc2ccccc2)c(C#N)c2c1CN(C)CC2	14.5%
C=CCn1c(SCC(=O)NC(=O)NCc2ccco2)nc2sc(C)c(C)c2c1=O	-0.5%
c1ccc(Cn2nnnc2CN2CCN(Cc3ccc4c(c3)OCO4)CC2)cc1	-5.8%
COc1ccc(C(=O)CCN2CCCCCC2)cc1	19.8%
CCc1cc2c(N3CCN(c4ccccc4)CC3)ncnc2s1	75.1% (active)
Cc1ccc(NC(=O)N2CCCC2C(=O)NCCc2ccccc2)cc1 (stereo unspecified)	-9.2%
COC(=O)c1ccc(CSc2nc(N3CCOCC3)c3c(c2C#N)CC(C)(C)OC3)o1	16.6%
O=C(N1CCOCC1)N1CCN(Cc2ccccc2)CC1	4.1%
O=S(=O)(c1ccccc1Cl)N1CCCC(c2nc(-c3cccnc3)no2)C1 (stereo unspecified)	2%
COc1ccc(-c2[nH]c(-c3cccc(OC)c3)nc2SCC(=O)NCc2ccco2)cc1	51.3% (active)
CN(C)c1ccc(C(=O)Nc2nnc(-c3ccc(Cl)cc3)o2)cc1	31.7%
CC1(C)N=C(C(=O)c2ccccc2)N(O)C1(C)O (stereo unspecified)	-11.9%
CCCCC(=O)Nc1nc(C)c(C(C)=O)s1	-0.6%
Oc1ccc2cccnc2c1	-7.4%
CCOc1cc(NC(=O)c2ccco2)c(OCC)cc1NC(=O)Cc1cccc(OC)c1	-10.3%
Cc1ccccc1Cc1c(C)nc2c(C(=O)N3CCN(Cc4ccc5c(c4)OCO5)CC3)cnn2c1C	-6.7%
Cn1nc(C(=O)Nc2ccc(S(=O)(=O)N3CCCCC3)cc2)ccc1=O	-4.3%
Cc1c(C(=O)Nn2cnnc2)oc2ccccc12	-26.6%

Structure (SMILES)	cytotoxicity
Fc1cccc2sc(Nc3nnc(-c4ccccc4)o3)nc12	53.3% (active)
O=C(O)CCc1ccc(-c2cccs2)n1CC1CCCO1 (stereo unspecified)	-6.9%
Cc1cccc(S(=O)(=O)c2c(N)n(/N=C/c3cccnc3)c3nc4ccccc4nc23)c1	28.2%
O=C(Cn1cnc2ccccc2c1=O)c1ccc2c(c1)OCCO2	-6.3%
COc1cc(S(=O)(=O)N2CCN(c3ccccc3)CC2)ccc1Cl	-12.6%
CCCn1nnc(NC(=O)COc2ccc(Cl)cc2)n1	-10.6%
CCOC(=O)CSc1nc2cc(C(=O)N3CCC(C(N)=O)CC3)ccc2c(=O)n1-c1ccccc1	-8.3%
Cc1cc(=O)oc2cc(OCC3CC(c4ccc(N(C)C)cc4)=NO3)ccc12 (stereo unspecified)	-19%
Cc1ccc(N(CC(=O)NC2CCCCCC2)S(=O)(=O)c2c(C)nn(C)c2C)cc1	3.4%
CCn1ncc(C2=NOC(C(=O)NCc3ccccc3)C2)c1C (stereo unspecified)	54.7% (active)
O=C(NCC(F)(F)F)Nc1nnc(C(F)(F)F)s1	12.3%
O=C1NC(c2cccs2)Nc2ccccc21 (stereo unspecified)	5%
CCCN(CCC)S(=O)(=O)c1ccc(C(=O)Nc2nnc(CSC)o2)cc1	12.6%
Cc1nc(NC2=NCN(C3CCCCC3C)CN2)nc2ccccc12 (stereo unspecified)	-2.8%
Cc1ccc(S(=O)(=O)Nc2nc3ccccc3nc2NCc2ccco2)cc1C	-2.8%
Cc1cccc(Nc2ccccc2C(=O)O)c1C	3.8%
CCc1oc2ccccc2c1C(=O)CCN1CCCCC1	-17.7%
Cc1cc(NC(=O)c2ccccc2-c2ccccc2C(=O)O)no1	5.8%
CSc1nc(SCC(=O)NCc2ccco2)c2c3c(sc2n1)CN(C)CC3	-9.6%
COc1ccc(C(=O)NC2CCN(C(=O)NC3CCCCC3)CC2)cc1	-6.7%
Cc1nc2ccccc2c(=O)n1/N=C/c1c(O)ccc2oc3c(c12)CCCC3	63% (active)
COc1ccc(C2C3=C(Nc4ncnn42)c2ccccc2CC3)cc1OC (stereo unspecified)	32.9%
COc1cccc(-c2nc(CS(=O)CC(=O)NC3CC3)c(C)o2)c1 (stereo unspecified)	-3%
Cc1ccc(C(=O)CSc2ncn[nH]2)cc1	17.6%

Structure (SMILES)	cytotoxicity
COC(=O)c1ccc(C)c(NS(=O)(=O)c2ccc(NC(C)=O)cc2)c1	20.6%
Cc1cc(NC(=O)CSc2nnc3c(C)cc4cc(C)c(C)cc4n23)no1	6.8%
Nc1c(C(=O)NCCN2CCOCC2)c2nc3ccccc3nc2n1-c1ccc2c(c1)OCO2	1%
CC1CN(c2nc3ccccc3nc2C(C#N)C(=O)OC2CCCCC2)CC(C)O1 (stereo unspecified)	-26.1%
COCCN1C(=O)C(=O)/C(=C(/O)c2ccc(OC(C)C)cc2)C1c1cccnc1 (stereo unspecified)	-2.7%
COc1ccc(OC)c(C2CC(=O)c3c([nH]c(C(=O)OC(C)C)c3C)C2)c1 (stereo unspecified)	65.9% (active)
O=C(c1ccccc1)N1CCCCC(Sc2nnnn2-c2ccccc2)C1=O (stereo unspecified)	-6.2%
Cc1ccc(-c2nnn(CC(=O)N(Cc3cccs3)C(C(=O)NC3CCCC3)c3ccco3)n2)o1 (stereo unspecified)	80.5% (active)
C1CCc2c(nc3nnnn3c2N2CCOCC2)C1	-9.2%
CCOc1ccc(-c2nc(-c3ccccc3C)no2)cc1	2.4%
Cc1ccc(Nc2nc(N3CCOCC3)nc(N3CCOCC3)n2)cc1	8.7%
CC(C)c1nc(N2CCN(C(=O)c3ccco3)CC2)c2c3c(sc2n1)CCCC3	-21.7%
COc1cc(C2C3=C(Nc4ncnn42)c2ccccc2CC3)cc(OC)c1OC (stereo unspecified)	73.5% (active)
CCOC(=O)Nc1sc(=S)n(C)c1C	-8.2%
CC(C)OCCCNC(=O)c1c(N)n(/N=C/c2ccccn2)c2nc3ccccc3nc12	28.4%
Cc1nc(C)c(C(=O)C2=C(O)C(=O)N(CCN3CCOCC3)C2c2cccnc2)s1 (stereo unspecified)	-12.6%
COc1ccc(-n2c3c(cc(C(=O)Nc4ccc5c(c4)C(=O)NC5=O)c2=O)C(=O)CCC3)cc1	58.8% (active)
CCOC(=O)Cn1nnnc1C(CC)N(Cc1cccs1)Cc1cc2cc(C)ccc2[nH]c1=O (stereo unspecified)	7.5%
CCOCCOC(=O)C1=C(C)N(C)C(=O)NC1c1ccccc1Cl (stereo unspecified)	-0.5%
CCOc1ccccc1C1CC(=O)NC2=C1C(=O)CCC2 (stereo unspecified)	30.3%
COCc1nnc(NC(=O)c2ccc(S(=O)(=O)N(C)c3ccccc3)cc2)o1	42.1%
CCOc1ccc(-n2cc(C(=O)N3CCN(C)CC3)c3cc(OC)c(OC)cc3c2=O)cc1	-7.2%
Cc1ccccc1OCC(O)Cn1c(N2CCN(c3ccccc3)CC2)nc2c1c(=O)[nH]c(=O)n2C (stereo unspecified)	82.9% (active)
COc1cccc(-c2nc(=S)c3c(n2Cc2ccco2)CCCC3)c1	-22.8%
